This is part of a sample that, as a whole, favours compounds with a hit. Of some 83,000 tested, about 20% had one in any assay.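 For each line, cells grew in 96-well plates with the test compound present at a single concentration for 48 hours.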 Calls of active or inactive are those of the source. How the source made its calls: active means growth percent below 10; inactive means the rest.
test system: SR leukemia; test: NCI-60 one-dose screen, 48 h (100 = growth as untreated, 0 = no growth, -100 = all killed); conditions: 10 µM unless noted

Compound | growth
COc1nc(OC)nc(-c2cc(C(=O)c3ccc(Br)cc3)n3cc(C)cc(C)c23)n1 | 87% (inactive)
Brc1c(-c2ccncc2)nc2n1CCS2 | 52.9% (inactive)
CC(=O)/C(=C\c1c(-c2ccccc2)[nH]c2ccccc12)S(=O)(=O)c1ccccc1 | -35.9% (active)
COc1ccc(/C=N/c2cc(C(C)(C)C)nn2-c2ccccc2)cc1 | 78.4% (inactive)
CCC1(CC)C(OC)NC(Br)=C(C#N)C1(C#N)C(N)=O (stereo not drawn) | 57.5% (inactive)
COc1ccc(CN2C(=O)/C(=C\C(=O)c3ccc(OCCN4CCCC4)cc3)c3ccccc32)cc1 | -14.2% (active)
COc1ccc(/C=C2\SC(=O)N(Cc3cc(=O)oc4ccc(OC)cc34)C2=O)cc1 | 69.6% (inactive)
c1cc(C2CCCCC2)ccc1OCCCCCCN1CCNCC1 | -4.39% (active)
COc1cc(/C=C/C(=O)/C=C(/C=C/c2ccc(OC(C)=O)c(OC)c2)OB(F)F)ccc1OC(C)=O | -2.62% (active)
Cc1c([C@H](C(Cl)Cl)[C@H](O)[C@H]2C[C@H](C)C(=O)O2)ccc2c1C(=O)[C@H]1[C@H]2C[C@@H](Br)[C@@]23O[C@@H](CO[C@H]2O)CC13C (stereo partly drawn) | 11.9% (inactive)
O=C1/C(=N\c2cc(=O)[nH]n2S(=O)(=O)c2ccccc2)Nc2ccccc21 | 89.7% (inactive)
N=C(N)c1ccc(-c2ccc(-c3ccc(Cl)cc3)s2)s1 | -30.1% (active)
COc1cc([C@@H]2c3cc4c(cc3[C@H](O)[C@H]3COC[C@@H]23)OCO4)cc(OC)c1OC | 25.9% (inactive)
O=Nc1c(-c2c(O)[nH]c3cc(Br)ccc23)[nH]c2ccccc12 | -40.5% (active)
CC(C)(C)C(=O)OCOP(=O)(OCOC(=O)C(C)(C)C)C1CC(O)N(O)C1=O (stereo not drawn) | 8.3% (active)
CC1(C)CC(=O)C2=C(C1)Oc1nc(N)c(C#N)c(N)c1C2c1ccc(F)cc1 (stereo not drawn) | 55.3% (inactive)
O=C1c2cc([N+](=O)[O-])ccc2-c2cc(Cl)c(NC(=O)C(F)(F)F)cc21 | 98.6% (inactive)

Compound | growth
COc1ccc(CNCCCN2C(=O)c3ccc4c5c(ccc(c35)C2=O)C(=O)N(CCCNCc2ccc(OC)c(OC)c2OC)C4=O)c(OC)c1OC | -55.4% (active)
O=C(Nc1ccccc1)Nc1ccc(Nc2ncnc3sc4c(c23)CCCC4)cc1 | 97.9% (inactive)
O=S(=O)(Cc1cccc2c(CS(=O)(=O)c3ccc(Cl)cc3)cccc12)c1ccc(Cl)cc1 | 94.7% (inactive)
COc1cc(CNC(=O)CCCC/C=C/C(C)C)ccc1OCc1nnc(Nc2ccccc2F)o1 | 67.3% (inactive)
Nc1nc2c(c3ncncc13)C(c1cccc(C(F)(F)F)c1)Cc1ncncc1-2 (stereo not drawn) | 32.9% (inactive)
Cn1cnc2nc[nH]c2c1=S | 89.6% (inactive)
O=C(O)c1ccc(-c2nn(-c3ccc(C(=O)O)cc3)cc2CNc2ccc(Br)cc2)cc1 | 107% (inactive)
CCC(C)C1NC(=O)C(CC(C)C)NC(=O)C(C)NC(=O)C(C(C)C)NC(=O)C(CCCCN)NC(=O)C(CC(C)C)NC(=O)C(C(C)C)NC(=O)[C@H](C)NC(=O)C(C(C)CC)NC(=O)C(CCCN=C(N)N)NC(=O)C(CCCCN)NC(=O)C(CCCN=C(N)N)NC(=O)C(CCCCN)NC(=O)C([C@H](C)CC)NC(=O)C(CCCCN)NC1=O (stereo partly drawn) | 2.37% (active)
CCC(CCCN1C(=O)c2ccccc2C1=O)Nc1cc(OC)cc2cccnc12 (stereo not drawn) | 73.5% (inactive)
O=c1c(N=Nc2nccs2)c(-c2ccccc2)[nH]n1-c1nc(-c2ccccc2)cs1 | 33.4% (inactive)
CCOC(=O)C1C(=O)C(=O)N(C(C)C)C1C(=O)OCC (stereo not drawn) | 108% (inactive)
COc1ccc2c(c1)/C(=C1/S/C(=N/c3nnc(C)s3)NC1=O)C(=O)N2Cc1ccc(Br)cc1 | 55% (inactive)
O=C(O)CC1Cc2ccccc2C1C(=O)O (stereo not drawn) | -8.39% (active)
CCc1ccc(C(=Nc2ccc(N(C)C(=O)CN3CCN(C)CC3)cc2)c2c(O)[nH]c3ccc(C(=O)OC)cc23)cc1 | -27.7% (active)
N#CCCCCCCCCCCC#N | 118% (inactive)
O=C1CSC(c2ccccc2Cl)N1c1nnc(-c2ccncc2)o1 (stereo not drawn) | 96% (inactive)

From PubChem BioAssay (NCI)
